# PubChem BioAssay AID686978 (National Center for Advancing Translational Sciences (NCATS), 2013)
# The whole screen tested about 420,000 compounds, of which about 64,000 (15%) were called active. Not shown: some 27% with an inconclusive outcome. Calls come from the whole dose curve; as a rule, active = well fitted inhibition curve with a large enough effect; inconclusive = small, poorly fitted or top-dose-only effect; inactive = flat fitted curve, though single readings scatter. These entries were drawn from the full list.
# Assay: qHTS for Inhibitors of human tyrosyl-DNA phosphodiesterase 1 (TDP1): qHTS in cells in absence of CPT; note: nearly all actives have a fitted effect of over 55% in size
# Settings: DT40 Tdp1-/- hTDP1 cells, no CPT, ATP luminescence, 48 h; activity change, negative = growth inhibition: at 46.2 µM (top of the series)
# Summary of the method: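 Chicken DT40 Tdp1-/- cells stably complemented with human TDP1 were seeded at 400 cells/well with DMSO in place of 20 nM camptothecin. After compound pinning, cells grew at least 48 hr at 37 °C; viability read by CellTiter-Glo luminescence.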
# % is set by controls: 0 for no effect and ±100 for the full control effect; potency is the fitted concentration of half-maximal effect.
SMILES,"activity change, negative = growth inhibition",Potency
CC1(C(=O)NS(=O)(=O)c2cccc(OC(F)F)c2)CCN1C(=O)COc1ccc(Cl)cc1 (centres undefined),4.48% (inactive),–
COc1ccccc1C(=O)OCC(=O)NCCNC(=O)COC(=O)c1ccccc1OC,-0.215% (inactive),–
COc1ccc(NC(=O)CCN2CCCC2)c(OC)c1,0.0354% (inactive),–
O=C(c1ccco1)N1CCN(C(=O)c2cc(-c3ccccc3F)no2)CC1,-5.39% (inactive),–
COc1ccc(CNC(=O)COc2cccnc2[N+](=O)[O-])cc1,20.7% (inactive),–
CCOC(=O)c1c(C)[nH]c(C)c1S(=O)(=O)N(C)CC(=O)Nc1ccccc1C,-10.7% (inactive),–
O=C1C(C=NCC2CCCO2)=C(O)c2ccccc21 (centres undefined),-16.7% (inactive),–
CCOC(=O)CCCNC(=O)CN1C(=O)NC(CCc2ccccc2)C1=O (centres undefined),1.07% (inactive),–
COc1ccc(/C=C/C(=O)NC(=S)NN2CCCCC2c2cccnc2)cc1 (centres undefined),-37.1% (inactive),–
C=C1C2C[C@H](O)C(C)(C)[C@@]2(O)[C@H](O)C[C@]23C[C@@](C)(O)[C@H](CC[C@H]12)[C@H]3O (some centres undefined),12.3% (inactive),–
Cc1cccc(NC(=O)C2CCN(S(=O)(=O)c3c(C)noc3/C=C/c3ccco3)CC2)c1,–,20.6 µM (active)
CCCCN(CC)C(=O)C1CCCN(S(=O)(=O)c2cccc3nsnc23)C1 (centres undefined),–,18.4 µM (active)
CCC(=O)OCc1c(C(F)(F)F)nn(C)c1Oc1cccc(C(F)(F)F)c1,16.5% (inactive),–
Clc1ccc(CN2CCCCCC2)cc1Cl,7.19% (inactive),–
CC(C)CCOc1ccc(C(=O)Nc2cc(S(=O)(=O)N3CCOCC3)ccc2N2CCOCC2)cc1,–,5.8 µM (active)
CCCCNC(=O)CSc1nc2cc3c(cc2c(=O)n1CCCCCC(=O)NCc1ccc2c(c1)OCO2)OCO3,-7% (inactive),–
Cc1ccc(C(=O)Nc2nnc(C3=COCCO3)o2)cc1C,–,23.1 µM (active)
Cc1cc(C)c2nc(NC(=O)c3ccc4c(c3)OCO4)sc2c1,-19.9% (inactive),–
COc1ccc(NC(=O)Cn2c(=O)n(Cc3ccc(C(=O)NCc4ccccc4Cl)cc3)c(=O)c3ccccc32)cc1,-26.8% (inactive),–
CCCCCN(C(=O)NC(=O)Nc1ccccc1OC)S(C)(=O)=O,–,inactive
C=CCn1c(SCC(=O)NCCCO)nc2sc3c(c2c1=O)CCC3,15.7% (inactive),–
O=C(Nc1ccc2c(c1)OCCO2)c1cnccn1,-11.3% (inactive),–
COc1cc(OC)c(C(=O)N2CCCC2)cc1OC,-2.13% (inactive),–
Cc1cccc2c1-c1sc(C(=O)NCCCN3CCc4ccccc4C3)cc1CO2,–,20.6 µM (active)
CN(C(=O)CSc1nc2ccccc2n1Cc1ccccc1C#N)c1ccccc1,–,18.4 µM (active)
Cc1ccc(/C=N/NC(=O)C(NC(=O)c2ccccc2)c2n[nH]c(=O)c3ccccc23)cc1 (centres undefined),-9.86% (inactive),–
CCCCNC(=O)CCn1c(=S)[nH]c2cc3c(cc2c1=O)OCO3,-3.61% (inactive),–

SMILES,"activity change, negative = growth inhibition",Potency
CCNC(=S)NNC(=O)C1CCN(Cc2ccccc2)CC1,-8.75% (inactive),–
COc1ccc2oc(C(=O)OCC(=O)N(CC(C)C)c3c(N)n(Cc4ccccc4)c(=O)[nH]c3=O)c(C)c2c1,–,16.4 µM (active)
CN(C)/C=C/C(=O)c1ccccc1F,2.39% (inactive),–
O=C(CN1CCOCC1)Nc1ccccc1,-2.99% (inactive),–
Cc1cc(N2CCN(C)CC2)nc2ccc(NC(=S)N3CCOCC3)cc12,-13.7% (inactive),–
CCOc1ccc(NC(=O)CCS(=O)(=O)c2cccc3nsnc23)cc1,-15.8% (inactive),–
CCN(CC)S(=O)(=O)c1ccc(N2CCOCC2)c(NC(=O)C2COc3ccccc3O2)c1 (centres undefined),–,16.4 µM (active)
CN(c1ccccc1)S(=O)(=O)c1cc(C(=O)OCC(=O)N2CCN(C(=O)c3ccco3)CC2)ccc1Cl,–,23.1 µM (active)
CN(C)S(=O)(=O)c1cccc(NC(=O)COC(=O)/C=C/c2cccs2)c1,-17.5% (inactive),–
CNC(=O)c1ccsc1NC(=O)c1ccc(S(=O)(=O)N2CCc3ccccc32)cc1,–,18.4 µM (active)
CCNS(=O)(=O)c1cc(-c2nnc(Nc3cccc(C(F)(F)F)c3)c3ccccc23)ccc1C,–,5.8 µM (active)
CCn1cc(C(=O)N2CC(C)CC(C)C2)c(=O)c2cc(S(=O)(=O)N3CCCC3)ccc21 (centres undefined),13.2% (inactive),–
Cc1ccc2c(c1)NCC(C(=O)NC1CCC(C)CC1)O2 (centres undefined),6.84% (inactive),–
NC(=O)COc1ccc2c3c(c(=O)oc2c1)CCCCC3,-16.1% (inactive),–
C=CCn1c(SCC(N)=O)nnc1-c1cc2c(s1)CCC(CC)C2 (centres undefined),-16.5% (inactive),–
Cc1c(NC(=O)C(C)Oc2cccc(Cl)c2)c(=O)n(-c2ccccc2)n1C (centres undefined),-5.95% (inactive),–
CCCCCCCCn1c2c(c(=N)c3c1CCC3)CCCC2,–,1.03 µM (active)
Cc1ccc(S(=O)(=O)N(C)CC(=O)OCC(=O)N2CC(=O)Nc3ccccc32)cc1,-9.32% (inactive),–
O=C(NC(=S)Nc1ccc(Cl)c(C(=O)O)c1)c1cncc(Br)c1,24.7% (inactive),–
CNc1cncc(-c2ccc(NS(C)(=O)=O)cc2)n1,–,4.11 µM (active)
CSCC[C@H](NC(=O)NCCc1ccc(F)cc1)C(=O)O,-4.91% (inactive),–
C=CCOc1c(Br)cc(/C=N\n2nnnc2N)cc1OC,-11.6% (inactive),–
CCc1c(C)nc2c(OC)cccc2c1Cl,-7.5% (inactive),–
CC(=O)N1CCC2(CCCN(Cc3ccc(C#N)cc3)C2)CC1,0.656% (inactive),–
COc1cc(-n2c(C)nc3cc(C(=O)NCc4ccco4)ccc32)cc(OC)c1OC,-11.4% (inactive),–
Cn1c(SCC(=O)Nc2cccc(NC(=O)c3cccs3)c2)nnc1-c1ccncc1,-21.6% (inactive),–
CCOC(=O)c1c(C)[nH]c(C)c1S(=O)(=O)NCC(=O)NCc1cccc(C)c1,-10.1% (inactive),–
